Results on 14 compounds are retold here after PubChem BioAssay.

Assay [1] is described as follows: binders of probe aFSTL3 on microarray, primary screen, stem cell growth factor project, biochemical, small-molecule microarray, fluorescence 635/667 (AID 1064).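 Note: measures binding of the biotinylated anti-FSTL3 antibody to printed compounds.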 The settings on record: higher = more signal.
Assay [2] in a line: binders from COS7 lysate, DM2A8 probe, primary screen, torsin A project, cell lysate, small-molecule microarray, fluorescence 635/667 (AID 1065). The settings on record: higher = more signal, COS7 lysate expressing mutant human TOR1A.
The nature of assay [3]: binders of probe aFGF2 on microarray, primary screen, stem cell growth factor project, biochemical, small-molecule microarray, fluorescence 635/667 (AID 1067).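 Note: measures binding of biotinylated aFGF2 protein to printed compounds on slides; z-score merges feature fluorescence and signal-to-noise across triplicate slides.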 The settings on record: higher = more signal.
Assay [4] is described as follows: binders of probe aFGF10 on microarray, primary screen, stem cell growth factor project, biochemical, small-molecule microarray, fluorescence 635/667 (AID 1071).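 Note: score merges 667 nm spot intensity and signal to noise from triplicate slides.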 The settings on record: higher = more signal.
Assay [5] deals with Neurogenic locus notch homolog protein 2 (Homo sapiens) (UniProt Q04721). As to the kind of experiment: Notch2 binders on small-molecule microarrays, primary screen, biochemical, small-molecule microarray, 635 nm fluorescence, stem cell growth factors (AID 1073). The settings on record: Notch2 binding, higher = more signal.
The target of assay [6] is Pro-neuregulin-1, membrane-bound isoform (Homo sapiens) (UniProt Q02297). As to the kind of experiment: NRG1 binders on small-molecule microarrays, primary screen, psychiatric disease protein project, biochemical, small-molecule microarray, fluorescence 635/667 (AID 1075).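 Note: score combines 667 nm spot fluorescence with signal to noise.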 The settings on record: NRG1 binding, 635 nm fluorescence, higher = more signal.
Assay [7] deals with Neuregulin-1 EGF-like domain. As to the kind of experiment: binders of neuregulin-1 EGF-like domain, primary screen, biochemical, small-molecule microarray, 635 nm fluorescence (AID 1081).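 Note: binding of the protein to compounds printed on small-molecule microarray slides.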 Conditions: small-molecule microarray binding, higher = more signal.
Assay [8] can be described thus: FRG1 promoter luciferase signal modulators, primary screen, FRG1 inhibition for FSHD, cell-based, C2C12 myotubes, firefly/Renilla luciferase, luminescence (AID 1084). The settings on record: higher = more signal, called active from +8 up or from −8 down.
Assay [9] can be described thus: binders of probe aFST on microarray, primary screen, stem cell growth factor project, biochemical, small-molecule microarray, fluorescence 635/667 (AID 1086).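 Note: score merges 667 nm fluorescence with signal-to-noise of each printed compound spot.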 The settings on record: higher = more signal.
Assay [10] can be described thus: binders of probe aHhip on microarray, primary screen, stem cell growth factor project, biochemical, small-molecule microarray, fluorescence 635/667 (AID 1087).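 Note: score merges spot fluorescence at 667nm with spot signal to noise ratio.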 The settings on record: higher = more signal.

The structures appear in SMILES notation. Active and inactive are the calls of the source.

Neurogenic locus notch homolog protein 2 (Homo sapiens), sequence (Q04721 whole entry, looked up, canonical isoform): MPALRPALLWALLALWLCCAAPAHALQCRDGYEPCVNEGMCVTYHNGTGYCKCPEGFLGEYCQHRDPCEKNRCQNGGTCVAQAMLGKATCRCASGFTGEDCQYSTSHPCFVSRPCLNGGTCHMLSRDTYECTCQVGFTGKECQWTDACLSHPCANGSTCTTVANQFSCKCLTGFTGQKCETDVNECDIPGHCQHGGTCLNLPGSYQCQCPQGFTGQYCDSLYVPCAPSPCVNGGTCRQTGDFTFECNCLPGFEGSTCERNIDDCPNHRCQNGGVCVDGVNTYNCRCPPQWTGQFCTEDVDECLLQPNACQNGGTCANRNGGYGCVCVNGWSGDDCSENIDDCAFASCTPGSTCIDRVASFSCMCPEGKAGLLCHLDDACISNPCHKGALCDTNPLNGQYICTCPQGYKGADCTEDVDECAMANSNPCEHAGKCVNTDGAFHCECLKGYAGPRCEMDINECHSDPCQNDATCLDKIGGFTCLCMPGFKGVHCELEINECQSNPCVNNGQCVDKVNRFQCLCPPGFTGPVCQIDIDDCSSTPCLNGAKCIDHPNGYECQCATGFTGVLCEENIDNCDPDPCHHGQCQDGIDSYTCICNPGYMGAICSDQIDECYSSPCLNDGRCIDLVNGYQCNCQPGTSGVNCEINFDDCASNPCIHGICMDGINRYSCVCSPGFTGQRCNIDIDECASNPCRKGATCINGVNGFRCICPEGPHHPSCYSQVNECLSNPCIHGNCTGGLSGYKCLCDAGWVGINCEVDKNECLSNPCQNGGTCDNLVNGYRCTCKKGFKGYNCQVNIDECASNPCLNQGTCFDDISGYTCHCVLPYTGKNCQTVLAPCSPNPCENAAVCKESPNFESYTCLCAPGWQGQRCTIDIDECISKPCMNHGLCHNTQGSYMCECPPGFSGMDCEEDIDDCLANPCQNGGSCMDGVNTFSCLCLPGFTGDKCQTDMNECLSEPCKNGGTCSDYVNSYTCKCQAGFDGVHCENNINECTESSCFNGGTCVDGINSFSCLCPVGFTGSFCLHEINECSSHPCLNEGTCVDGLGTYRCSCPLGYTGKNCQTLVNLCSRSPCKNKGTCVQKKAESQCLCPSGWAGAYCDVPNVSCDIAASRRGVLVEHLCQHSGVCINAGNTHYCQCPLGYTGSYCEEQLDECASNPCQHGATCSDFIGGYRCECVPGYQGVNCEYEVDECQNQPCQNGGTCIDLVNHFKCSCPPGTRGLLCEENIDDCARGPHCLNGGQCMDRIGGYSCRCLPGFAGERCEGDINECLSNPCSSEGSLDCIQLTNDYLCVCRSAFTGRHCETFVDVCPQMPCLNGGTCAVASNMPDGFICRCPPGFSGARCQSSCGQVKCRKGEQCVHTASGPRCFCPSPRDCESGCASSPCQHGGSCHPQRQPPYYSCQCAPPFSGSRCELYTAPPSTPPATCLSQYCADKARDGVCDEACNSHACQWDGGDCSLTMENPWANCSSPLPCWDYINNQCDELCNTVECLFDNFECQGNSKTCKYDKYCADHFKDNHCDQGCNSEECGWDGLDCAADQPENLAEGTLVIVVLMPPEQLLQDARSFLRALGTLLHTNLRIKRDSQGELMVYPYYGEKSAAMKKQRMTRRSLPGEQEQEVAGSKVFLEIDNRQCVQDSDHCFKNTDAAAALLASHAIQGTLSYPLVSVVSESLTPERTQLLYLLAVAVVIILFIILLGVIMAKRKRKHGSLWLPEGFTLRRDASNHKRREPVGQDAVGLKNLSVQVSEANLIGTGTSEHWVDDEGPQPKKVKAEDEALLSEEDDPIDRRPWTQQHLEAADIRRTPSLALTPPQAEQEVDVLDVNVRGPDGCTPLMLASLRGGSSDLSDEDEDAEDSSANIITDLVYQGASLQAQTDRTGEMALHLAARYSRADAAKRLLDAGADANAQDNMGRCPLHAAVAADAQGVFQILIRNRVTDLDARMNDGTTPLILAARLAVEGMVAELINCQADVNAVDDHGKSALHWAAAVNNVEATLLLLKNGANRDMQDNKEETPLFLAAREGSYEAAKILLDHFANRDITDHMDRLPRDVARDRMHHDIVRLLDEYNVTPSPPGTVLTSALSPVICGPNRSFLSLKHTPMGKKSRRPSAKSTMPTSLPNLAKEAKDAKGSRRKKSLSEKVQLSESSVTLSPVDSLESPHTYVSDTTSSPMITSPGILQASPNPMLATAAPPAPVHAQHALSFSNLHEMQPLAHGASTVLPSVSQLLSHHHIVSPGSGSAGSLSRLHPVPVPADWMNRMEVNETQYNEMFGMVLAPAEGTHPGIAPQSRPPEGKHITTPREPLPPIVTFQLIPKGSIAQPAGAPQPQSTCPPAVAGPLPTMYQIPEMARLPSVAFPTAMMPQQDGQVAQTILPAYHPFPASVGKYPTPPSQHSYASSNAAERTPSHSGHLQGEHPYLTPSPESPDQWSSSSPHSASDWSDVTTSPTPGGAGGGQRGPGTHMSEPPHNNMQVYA
Pro-neuregulin-1, membrane-bound isoform (Homo sapiens), sequence (Q02297 whole entry, looked up, the tested form may be a part, canonical isoform): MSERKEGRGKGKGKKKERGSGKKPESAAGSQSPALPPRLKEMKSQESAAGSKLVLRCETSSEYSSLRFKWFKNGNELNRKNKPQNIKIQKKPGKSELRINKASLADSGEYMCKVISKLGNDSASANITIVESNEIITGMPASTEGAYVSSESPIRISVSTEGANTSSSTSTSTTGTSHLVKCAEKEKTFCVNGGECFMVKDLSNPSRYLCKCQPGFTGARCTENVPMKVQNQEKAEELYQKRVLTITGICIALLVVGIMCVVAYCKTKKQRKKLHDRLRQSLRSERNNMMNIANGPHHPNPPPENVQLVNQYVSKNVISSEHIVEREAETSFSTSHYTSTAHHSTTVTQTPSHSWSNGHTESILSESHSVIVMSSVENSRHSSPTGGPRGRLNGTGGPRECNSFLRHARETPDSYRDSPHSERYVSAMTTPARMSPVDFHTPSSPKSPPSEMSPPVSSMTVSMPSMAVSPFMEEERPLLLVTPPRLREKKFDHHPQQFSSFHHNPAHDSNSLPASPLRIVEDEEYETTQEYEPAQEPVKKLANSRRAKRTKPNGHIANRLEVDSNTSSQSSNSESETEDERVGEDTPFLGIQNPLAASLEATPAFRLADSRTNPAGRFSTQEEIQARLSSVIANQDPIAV

Turning to `CC(=CC1CCCCC1)[C@@H](NC(=O)c1cccnc1)c1ccc(-c2ccccc2)cc1`, the composite z-score in [1] was 0.365; in assay [2], -0.545; in assay [3], 0.0021; in assay [4], -0.25; in assay [5], 0.142; in assay [6], 0.0657. Moreover, the composite z-score was -0.362 in [7], 0.281 in assay [9] and -0.194 in [10]. The z-score in [8] was -0.972 (inactive).
Take `CC1CC/C=C\[C@H]2OC34C=CCN(Cn5nnc6ccccc65)C(=O)[C@H]3N(CCCCCO)C(=O)[C@@H]4C2C(=O)O1` (stereo not given in full): the composite z-score was -0.05 in assay [1]; -0.67 in assay [2]; -0.148 in assay [3]; -0.499 in assay [4]; -1.38 in assay [5]; -0.917 in assay [6]. Further, the results for the composite z-score in [7], in assay [9] and in assay [10] were -0.417, -0.815 and -0.251, respectively. Moreover, the z-score in assay [8] was -0.373 (inactive).
`C=CCN1C(=O)[C@]2(O[C@H](CCO)[C@@H]([Si](C)(C)c3ccc(OC)cc3)[C@@H]2C)c2cc(N(C=O)c3ccccc3)ccc21`: the composite z-score is 0.0147 in assay [1]; 0.109 in [2]; -0.0583 in [3]; 0.26 in assay [4]; 0.425 in [5]; 0.495 in assay [6]. In addition, the composite z-score was determined as 0.903 in assay [7], 0.359 in assay [9] and 0.0021 in assay [10]. The z-score in [8] is -2.69 (inactive).
For the compound `CCOC(=O)C1=CC[C@@H](c2ccccc2)N(S(=O)(=O)c2ccc(C)cc2)[C@H]1c1ccc(CC)cc1`, the composite z-score in assay [1] was 0.114; in [2], -0.0251; in [3], -0.0056; in [4], 0.421; in assay [5] it was 1.4; in assay [6], 0.863. The composite z-score is 1.06 in [7], 0.762 in assay [9] and -0.0618 in assay [10]. The z-score in [8] was -3.16 (inactive).
On to `CC(=O)Nc1cc(Br)ccc1C(=O)NCc1ccccc1`, for which the composite z-score in [1] is -0.16; in assay [2] it was -0.0459; in [3] it was 0.0213; in assay [4], -0.0284; in assay [5], 0.359; in [6], 0.685. The composite z-score in assay [7] is 1.23; in [9] it was -0.0314; in [10], -0.226. Further, the z-score in assay [8] is 0.0163 (inactive).
Consider `O=C1NC(=O)C2C1C=CC(C(O)c1ccc(I)cc1)N2Nc1ccccn1` (stereo not given), for which the composite z-score in assay [1] was 0.193; in [2] it was 0.142; in assay [3] it was 0.0111; in assay [4] it was -0.0668; in assay [5], 0.599; in assay [6], 1.71. Besides, the composite z-score in assay [7] was 0.725; in assay [9] it was -0.0237; in [10], -0.0173. Moreover, in assay [8], the z-score is 0.63 (inactive).
Consider `COC(=O)[C@@]1(Cc2ccc(OC)cc2)[C@H]2c3cc(C(=O)N4CCCC4)n(CCCNc4ncc(C(F)(F)F)cc4Cl)c3C[C@H]2CN1C(=O)c1ccccc1`, for which the composite z-score in [1] was 0.965; in assay [2], 0.103; in assay [3] it was 0.578; in assay [4] it was 0.583; in [5], 1.7; in [6], 1.71. Besides, the figures for the composite z-score in [7], in [9] and in [10] were 0.709, 2.32 and 1.31, respectively. Moreover, the z-score in [8] is 2.95 (inactive).
Regarding `CN1CCC(CCCO)=CC1c1cccs1` (stereo not given), the composite z-score in assay [1] is -0.017; in assay [2], 0.0383; in assay [3], -0.159; in assay [4], -0.959; in assay [5] it was -1.01; in assay [6], 0.968. Also, the figures for the composite z-score in assay [7], in assay [9] and in assay [10] were 0.72, -0.142 and -0.0491, respectively. In assay [8], the z-score was 0.159 (inactive).
Turning to `OCC1C=C(/C=C/c2ccccc2)CN1Cc1ccccc1Br` (stereo not given), the composite z-score was -0.337 in [1]; 0.422 in [2]; 0.0619 in [3]; 0.979 in assay [4]; 1.42 in assay [5]; 0.808 in assay [6]. The composite z-score is 0.331 in assay [7], 0.379 in assay [9] and -0.136 in [10]. The z-score in assay [8] was -1.8 (inactive).
On to `CCCNC(=O)[C@@H]1c2ccccc2C(=O)N(Cc2ccccc2OC)[C@H]1c1ccc(CO)cc1`, for which the composite z-score in assay [1] was -0.148; in assay [2], 1.34; in assay [3] it was -0.0058; in assay [4], 0.479; in assay [5] it was 0.901; in assay [6] it was 1.66. Besides, the composite z-score is 0.977 in assay [7], 0.274 in assay [9] and -0.201 in assay [10]. The z-score in assay [8] is -2.3 (inactive).
For `COc1cc2c(cc1O)C=[N+](Cc1cc3c(cc1Br)OCO3)CC2`, the composite z-score in assay [1] is 0.305; in [2], 0.08; in [3], -0.131; in assay [4], 0.0873; in assay [5], -0.441; in [6] it was 0.632. Further, the figures for the composite z-score in assay [7], in assay [9] and in assay [10] were 0.042, -0.332 and -0.137, respectively. Besides, the z-score in assay [8] is 2.28 (inactive).
In the case of `COC(=O)[C@@]1(CCC(=O)OC(C)(C)C)N=C(c2ccc(OCCCO)cc2)O[C@H]1c1ccccc1`, the composite z-score was 0.579 in assay [1]; -0.168 in [2]; -0.024 in assay [3]; -0.0016 in assay [4]; 0.124 in assay [5]; 0.916 in assay [6]. Further, the composite z-score is 0.774 in assay [7], -0.164 in [9] and 0.0505 in [10]. For the same compound, the z-score in assay [8] is 0.174 (inactive).
Turning to `[N-]=[N+]=NCc1ccccc1[C@@H]1OC(c2ccc(OCCCO)cc2)=N[C@]1(CCS(=O)(=O)c1ccccc1)C(N)=O`, the composite z-score in [1] amounted to 0.339; in [2], 0.852; in [3], 0.175; in assay [4], 0.647; in assay [5] it was 1.33; in [6] it was 2.06. Also, the composite z-score in [7] is 1.34; in assay [9] it was 1.71; in assay [10], -0.165. For the same compound, the z-score in assay [8] was 1.81 (inactive).
With `O=C1NC(=O)C2C1C=CC(C(O)c1ccc(I)cc1)N2Nc1ccc(Cl)cc1Cl` (stereo not given), the composite z-score in assay [1] is 0.256; in assay [2], -0.396; in [3], -0.0085; in [4], 0.29; in assay [5] it was 1.43; in assay [6], 1.49. Moreover, the composite z-score is 0.991 in [7], 0.794 in assay [9] and -0.321 in [10]. Besides, the z-score in [8] is -0.526 (inactive).
